Legend:
Assay in all cases: DAPPL (digital affinity profiling via proximity ligation, sequencing); 10 mM Tris-HCl pH 7.5, 50 mM NaCl, 1 mM DTT, 4% glycerol, room temperature, 30 min; GST-TFs on glutathione beads, 16-mer random dsDNA library, 0.1% formaldehyde crosslink after washing; high values mean tight binding
FEV = target: T1, FEV (Homo sapiens, UniProt Q99581 1-238); conditions: protein: recombinant; tags: N-terminal GST; dsDNA, one strand shown
T1 sequence: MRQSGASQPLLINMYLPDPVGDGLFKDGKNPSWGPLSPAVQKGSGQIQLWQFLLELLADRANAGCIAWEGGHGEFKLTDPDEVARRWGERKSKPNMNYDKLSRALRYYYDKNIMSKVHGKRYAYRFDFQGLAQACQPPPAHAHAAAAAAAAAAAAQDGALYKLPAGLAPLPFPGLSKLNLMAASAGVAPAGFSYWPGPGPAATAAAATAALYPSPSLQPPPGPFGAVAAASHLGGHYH
Summary of the method: (§1)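 In yeast, human transcription factors were expressed with a GST fusion, then pulled down on glutathione beads and given DNA barcodes. Pooled with a tag-only sample, they were exposed to 200 nmole of a 16-mer random double-stranded DNA library (Tris/NaCl/DTT/glycerol buffer, room temperature, 30 min), washed, crosslinked with 0.1% formaldehyde, proximity-ligated using BsaI/T4 ligase for 1 h at 37 °C, PCR-amplified and read on an Illumina NextSeq500. Each hexamer's frequency of reads for a factor, divided by the matching frequency for the tag-only sample, gives the binding signal.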

ETV5 = ETV5 (Homo sapiens, UniProt P41161 1-510); conditions: protein: recombinant; tags: N-terminal GST; dsDNA, one strand shown
ETV5, sequence (P41161 whole entry): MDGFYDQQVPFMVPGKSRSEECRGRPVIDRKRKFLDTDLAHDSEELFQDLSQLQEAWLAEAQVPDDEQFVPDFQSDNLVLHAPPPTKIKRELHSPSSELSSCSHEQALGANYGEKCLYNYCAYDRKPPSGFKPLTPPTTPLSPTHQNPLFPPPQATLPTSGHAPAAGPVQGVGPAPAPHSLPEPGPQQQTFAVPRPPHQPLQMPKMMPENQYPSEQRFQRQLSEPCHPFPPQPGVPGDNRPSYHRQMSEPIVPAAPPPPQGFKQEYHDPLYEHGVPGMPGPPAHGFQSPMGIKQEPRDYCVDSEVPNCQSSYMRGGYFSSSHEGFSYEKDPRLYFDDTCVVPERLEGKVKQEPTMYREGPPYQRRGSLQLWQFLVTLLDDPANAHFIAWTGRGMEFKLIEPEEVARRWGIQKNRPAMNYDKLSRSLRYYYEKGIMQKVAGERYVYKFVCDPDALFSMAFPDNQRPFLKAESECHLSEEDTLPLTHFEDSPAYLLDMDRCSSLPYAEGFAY
Summary of the method: as §1

HSF1 = HSF1 (Homo sapiens, UniProt Q00613 1-529); conditions: protein: recombinant; tags: N-terminal GST; chain copies: 3; dsDNA, one strand shown
HSF1, sequence (Q00613 whole entry): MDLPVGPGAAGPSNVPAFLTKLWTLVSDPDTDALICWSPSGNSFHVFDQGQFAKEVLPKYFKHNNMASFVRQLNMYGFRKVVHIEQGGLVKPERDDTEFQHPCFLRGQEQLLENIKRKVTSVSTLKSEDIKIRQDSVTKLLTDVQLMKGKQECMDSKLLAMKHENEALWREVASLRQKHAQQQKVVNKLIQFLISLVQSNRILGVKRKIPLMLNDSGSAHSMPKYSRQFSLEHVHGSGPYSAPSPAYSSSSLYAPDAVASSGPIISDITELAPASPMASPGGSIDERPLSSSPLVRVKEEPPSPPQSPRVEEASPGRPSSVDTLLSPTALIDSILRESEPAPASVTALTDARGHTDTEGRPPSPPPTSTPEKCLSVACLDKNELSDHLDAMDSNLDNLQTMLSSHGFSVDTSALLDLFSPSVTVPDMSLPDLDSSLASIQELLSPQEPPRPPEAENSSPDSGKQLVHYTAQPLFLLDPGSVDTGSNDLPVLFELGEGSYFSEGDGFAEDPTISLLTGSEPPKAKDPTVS
Summary of the method: as §1

SPIC = target: T2, SPIC (Homo sapiens, UniProt Q8N5J4 1-248); conditions: protein: recombinant; tags: N-terminal GST; dsDNA, one strand shown
T2 sequence: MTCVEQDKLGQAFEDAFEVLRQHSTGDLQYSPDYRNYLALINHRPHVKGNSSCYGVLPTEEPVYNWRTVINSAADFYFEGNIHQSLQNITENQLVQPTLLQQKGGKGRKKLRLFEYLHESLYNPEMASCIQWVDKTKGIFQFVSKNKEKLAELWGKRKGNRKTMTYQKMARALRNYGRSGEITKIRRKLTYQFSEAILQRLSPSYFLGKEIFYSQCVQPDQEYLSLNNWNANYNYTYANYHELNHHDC
Summary of the method: as §1

ELF4 = ELF4 (Homo sapiens, UniProt Q99607 1-663); conditions: protein: recombinant; tags: N-terminal GST; dsDNA, one strand shown
ELF4, sequence (Q99607 whole entry): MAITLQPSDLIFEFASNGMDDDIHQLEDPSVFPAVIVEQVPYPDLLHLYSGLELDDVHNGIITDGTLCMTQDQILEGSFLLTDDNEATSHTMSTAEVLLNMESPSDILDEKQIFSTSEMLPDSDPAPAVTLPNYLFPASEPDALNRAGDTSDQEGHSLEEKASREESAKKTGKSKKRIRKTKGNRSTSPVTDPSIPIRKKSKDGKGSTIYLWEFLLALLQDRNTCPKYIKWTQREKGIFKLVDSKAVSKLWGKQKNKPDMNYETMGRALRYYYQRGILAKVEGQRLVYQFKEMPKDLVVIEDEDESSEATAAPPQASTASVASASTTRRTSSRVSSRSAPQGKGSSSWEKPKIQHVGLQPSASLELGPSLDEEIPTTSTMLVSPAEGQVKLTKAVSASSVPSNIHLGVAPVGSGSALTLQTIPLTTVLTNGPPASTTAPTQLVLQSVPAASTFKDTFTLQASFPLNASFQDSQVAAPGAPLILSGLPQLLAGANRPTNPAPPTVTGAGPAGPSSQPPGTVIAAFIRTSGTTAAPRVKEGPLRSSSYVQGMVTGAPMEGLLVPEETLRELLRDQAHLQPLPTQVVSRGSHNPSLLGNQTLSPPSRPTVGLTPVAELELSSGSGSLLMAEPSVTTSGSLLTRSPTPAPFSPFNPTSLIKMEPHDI
Summary of the method: as §1

ELK4 = target: T3, ELK4 (Homo sapiens, UniProt P28324-2 1-405); conditions: protein: recombinant; tags: N-terminal GST; dsDNA, one strand shown
T3 sequence: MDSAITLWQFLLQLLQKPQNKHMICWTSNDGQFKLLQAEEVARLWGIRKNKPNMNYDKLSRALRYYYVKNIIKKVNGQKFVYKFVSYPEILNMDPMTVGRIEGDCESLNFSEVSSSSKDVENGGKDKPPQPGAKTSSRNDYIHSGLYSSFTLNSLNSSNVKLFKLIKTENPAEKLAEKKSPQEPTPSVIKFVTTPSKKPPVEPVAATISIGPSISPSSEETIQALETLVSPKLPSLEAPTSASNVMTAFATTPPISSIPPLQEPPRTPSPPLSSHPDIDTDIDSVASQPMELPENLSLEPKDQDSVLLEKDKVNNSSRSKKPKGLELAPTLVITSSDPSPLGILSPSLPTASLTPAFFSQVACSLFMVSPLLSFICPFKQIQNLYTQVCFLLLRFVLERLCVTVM
Summary of the method: as §1

ETV2 = target: T4, ETV2 (Homo sapiens, UniProt O00321 1-342); conditions: protein: recombinant; tags: N-terminal GST; dsDNA, one strand shown
T4 sequence: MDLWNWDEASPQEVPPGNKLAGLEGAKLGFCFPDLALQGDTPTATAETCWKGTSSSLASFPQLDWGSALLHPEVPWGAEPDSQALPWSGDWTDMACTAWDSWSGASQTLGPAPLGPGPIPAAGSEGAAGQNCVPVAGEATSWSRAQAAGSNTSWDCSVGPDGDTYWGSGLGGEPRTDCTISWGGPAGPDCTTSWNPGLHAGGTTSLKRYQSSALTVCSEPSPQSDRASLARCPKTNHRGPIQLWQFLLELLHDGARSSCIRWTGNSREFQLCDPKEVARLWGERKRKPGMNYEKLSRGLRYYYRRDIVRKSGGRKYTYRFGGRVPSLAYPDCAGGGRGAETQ
Summary of the method: as §1

ELF3 = target: T5, ELF3 (Homo sapiens, UniProt P78545 1-371); conditions: protein: recombinant; tags: N-terminal GST; dsDNA, one strand shown
T5 sequence: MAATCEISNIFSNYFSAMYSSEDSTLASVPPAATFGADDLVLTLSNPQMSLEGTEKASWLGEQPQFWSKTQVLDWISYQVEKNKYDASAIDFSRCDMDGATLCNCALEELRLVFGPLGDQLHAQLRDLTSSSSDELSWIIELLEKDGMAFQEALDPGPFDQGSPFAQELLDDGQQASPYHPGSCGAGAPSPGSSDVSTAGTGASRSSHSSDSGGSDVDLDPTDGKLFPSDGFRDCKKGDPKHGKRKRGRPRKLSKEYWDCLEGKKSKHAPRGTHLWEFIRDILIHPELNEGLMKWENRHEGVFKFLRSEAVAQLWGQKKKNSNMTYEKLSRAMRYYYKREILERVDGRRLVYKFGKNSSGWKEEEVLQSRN
Summary of the method: as §1

CRX = CRX (Homo sapiens, UniProt O43186 1-299); conditions: protein: recombinant; tags: N-terminal GST; dsDNA, one strand shown
CRX, sequence (O43186 whole entry): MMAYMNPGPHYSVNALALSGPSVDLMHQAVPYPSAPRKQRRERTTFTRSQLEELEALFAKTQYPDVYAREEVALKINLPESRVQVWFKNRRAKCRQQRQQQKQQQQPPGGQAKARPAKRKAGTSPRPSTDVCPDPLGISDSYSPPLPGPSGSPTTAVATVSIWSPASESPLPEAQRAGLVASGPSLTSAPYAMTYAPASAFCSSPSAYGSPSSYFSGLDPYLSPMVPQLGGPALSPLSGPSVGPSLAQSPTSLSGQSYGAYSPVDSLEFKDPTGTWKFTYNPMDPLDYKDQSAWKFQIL
Summary of the method: as §1

ETV1 = ETV1 (Homo sapiens, UniProt P50549 1-477); conditions: protein: recombinant; tags: N-terminal GST; dsDNA, one strand shown
ETV1, sequence (P50549 whole entry): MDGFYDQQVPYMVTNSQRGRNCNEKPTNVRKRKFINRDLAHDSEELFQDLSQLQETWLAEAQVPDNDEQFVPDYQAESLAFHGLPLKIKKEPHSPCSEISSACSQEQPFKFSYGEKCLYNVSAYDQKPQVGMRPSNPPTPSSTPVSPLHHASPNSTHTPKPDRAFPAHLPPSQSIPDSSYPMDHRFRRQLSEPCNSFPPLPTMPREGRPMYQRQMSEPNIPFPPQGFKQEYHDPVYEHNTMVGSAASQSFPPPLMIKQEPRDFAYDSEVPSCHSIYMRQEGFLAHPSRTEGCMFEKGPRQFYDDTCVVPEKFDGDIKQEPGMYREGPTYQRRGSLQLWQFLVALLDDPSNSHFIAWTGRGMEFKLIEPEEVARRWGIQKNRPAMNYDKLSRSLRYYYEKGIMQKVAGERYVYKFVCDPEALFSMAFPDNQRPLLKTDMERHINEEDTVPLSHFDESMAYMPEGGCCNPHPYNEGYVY
Summary of the method: as §1

ERF = target: T6, ERF (Homo sapiens, UniProt P50548 1-548); conditions: protein: recombinant; tags: N-terminal GST; dsDNA, one strand shown
T6 sequence: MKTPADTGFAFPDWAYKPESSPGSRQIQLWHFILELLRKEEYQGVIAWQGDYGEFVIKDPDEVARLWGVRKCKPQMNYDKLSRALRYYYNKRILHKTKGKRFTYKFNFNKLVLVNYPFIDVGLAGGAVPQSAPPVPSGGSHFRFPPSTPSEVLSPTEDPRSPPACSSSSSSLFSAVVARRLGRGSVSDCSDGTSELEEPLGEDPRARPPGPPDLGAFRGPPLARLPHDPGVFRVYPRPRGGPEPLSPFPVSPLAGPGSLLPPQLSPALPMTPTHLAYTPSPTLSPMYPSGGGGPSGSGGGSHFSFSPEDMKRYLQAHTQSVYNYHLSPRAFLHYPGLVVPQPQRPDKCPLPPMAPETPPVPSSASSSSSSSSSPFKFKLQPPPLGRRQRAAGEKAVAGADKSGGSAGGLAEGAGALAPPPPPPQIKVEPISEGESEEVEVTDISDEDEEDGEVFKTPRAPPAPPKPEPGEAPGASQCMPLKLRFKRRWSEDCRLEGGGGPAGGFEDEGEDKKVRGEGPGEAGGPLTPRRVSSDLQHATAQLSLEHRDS
Summary of the method: as §1

ETV3L = target: T7, ETV3L (Homo sapiens, UniProt Q6ZN32 1-361); conditions: protein: recombinant; tags: N-terminal GST; dsDNA, one strand shown
T7 sequence: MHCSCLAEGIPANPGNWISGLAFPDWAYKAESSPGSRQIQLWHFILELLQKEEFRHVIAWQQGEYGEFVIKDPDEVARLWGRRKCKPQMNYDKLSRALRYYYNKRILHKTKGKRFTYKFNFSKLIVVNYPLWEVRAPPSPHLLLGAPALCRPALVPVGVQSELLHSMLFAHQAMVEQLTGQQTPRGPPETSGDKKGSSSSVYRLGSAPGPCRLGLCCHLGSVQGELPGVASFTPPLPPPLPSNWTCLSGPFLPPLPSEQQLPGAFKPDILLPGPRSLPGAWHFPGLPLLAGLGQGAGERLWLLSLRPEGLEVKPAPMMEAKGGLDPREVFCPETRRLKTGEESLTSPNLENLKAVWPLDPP
Summary of the method: as §1

ETS2 = target: T8, ETS2 (Homo sapiens, UniProt P15036 1-469); conditions: protein: recombinant; tags: N-terminal GST; dsDNA, one strand shown
T8 sequence: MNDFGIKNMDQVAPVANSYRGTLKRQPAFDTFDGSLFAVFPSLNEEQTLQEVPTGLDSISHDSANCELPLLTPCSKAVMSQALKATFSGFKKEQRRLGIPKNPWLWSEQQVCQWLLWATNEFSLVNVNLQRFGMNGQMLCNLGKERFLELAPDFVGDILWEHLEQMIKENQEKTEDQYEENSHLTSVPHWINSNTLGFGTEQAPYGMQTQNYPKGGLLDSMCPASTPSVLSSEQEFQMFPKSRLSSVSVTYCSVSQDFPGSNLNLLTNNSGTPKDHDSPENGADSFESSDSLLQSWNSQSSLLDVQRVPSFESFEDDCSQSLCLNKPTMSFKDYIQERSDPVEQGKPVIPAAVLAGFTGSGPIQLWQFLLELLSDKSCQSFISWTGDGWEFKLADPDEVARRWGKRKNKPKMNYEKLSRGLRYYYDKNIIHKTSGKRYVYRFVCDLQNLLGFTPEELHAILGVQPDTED
Summary of the method: as §1

SPDEF = target: T9, SPDEF (Homo sapiens, UniProt O95238 1-335); conditions: protein: recombinant; tags: N-terminal GST; dsDNA, one strand shown
T9 sequence: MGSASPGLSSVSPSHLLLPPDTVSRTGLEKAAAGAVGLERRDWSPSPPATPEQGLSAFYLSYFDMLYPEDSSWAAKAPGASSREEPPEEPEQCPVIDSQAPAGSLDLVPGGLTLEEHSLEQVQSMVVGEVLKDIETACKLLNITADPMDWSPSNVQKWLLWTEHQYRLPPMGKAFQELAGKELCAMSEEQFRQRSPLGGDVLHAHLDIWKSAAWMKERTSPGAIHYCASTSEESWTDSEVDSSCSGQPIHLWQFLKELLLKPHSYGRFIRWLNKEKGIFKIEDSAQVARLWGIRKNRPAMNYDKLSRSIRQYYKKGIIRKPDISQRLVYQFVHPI
Summary of the method: as §1

ETV7 = target: T10, ETV7 (Homo sapiens, UniProt Q9Y603 1-341); conditions: protein: recombinant; tags: N-terminal GST; dsDNA, one strand shown
T10 sequence: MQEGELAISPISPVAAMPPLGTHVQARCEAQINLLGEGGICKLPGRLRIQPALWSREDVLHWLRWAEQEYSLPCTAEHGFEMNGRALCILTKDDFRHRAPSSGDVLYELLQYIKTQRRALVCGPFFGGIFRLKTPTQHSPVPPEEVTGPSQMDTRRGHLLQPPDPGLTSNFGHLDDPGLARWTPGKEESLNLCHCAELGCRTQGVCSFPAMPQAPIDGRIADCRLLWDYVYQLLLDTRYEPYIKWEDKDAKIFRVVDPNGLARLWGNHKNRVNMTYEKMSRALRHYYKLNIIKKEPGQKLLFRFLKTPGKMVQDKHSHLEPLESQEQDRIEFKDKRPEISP
Summary of the method: as §1

ELF5 = target: T11, ELF5 (Homo sapiens, UniProt Q9UKW6-2 1-255); conditions: protein: recombinant; tags: N-terminal GST; dsDNA, one strand shown
T11 sequence: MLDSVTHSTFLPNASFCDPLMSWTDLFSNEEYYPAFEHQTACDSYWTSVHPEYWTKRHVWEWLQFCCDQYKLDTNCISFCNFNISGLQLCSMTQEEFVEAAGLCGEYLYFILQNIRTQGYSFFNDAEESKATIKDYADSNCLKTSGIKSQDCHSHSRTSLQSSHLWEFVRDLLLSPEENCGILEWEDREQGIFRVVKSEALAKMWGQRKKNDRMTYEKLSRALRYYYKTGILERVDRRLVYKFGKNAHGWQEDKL
Summary of the method: as §1

ETV3 = target: T12, ETV3 (Homo sapiens, UniProt P41162-2 1-143); conditions: protein: recombinant; tags: N-terminal GST; dsDNA, one strand shown
T12 sequence: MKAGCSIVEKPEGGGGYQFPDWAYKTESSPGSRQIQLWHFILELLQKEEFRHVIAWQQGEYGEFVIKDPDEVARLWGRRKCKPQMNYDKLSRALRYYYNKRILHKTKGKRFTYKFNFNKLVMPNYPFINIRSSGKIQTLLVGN
Summary of the method: as §1

ETV6 = ETV6 (Homo sapiens, UniProt P41212 1-452); conditions: protein: recombinant; tags: N-terminal GST; dsDNA, one strand shown
ETV6, sequence (P41212 whole entry): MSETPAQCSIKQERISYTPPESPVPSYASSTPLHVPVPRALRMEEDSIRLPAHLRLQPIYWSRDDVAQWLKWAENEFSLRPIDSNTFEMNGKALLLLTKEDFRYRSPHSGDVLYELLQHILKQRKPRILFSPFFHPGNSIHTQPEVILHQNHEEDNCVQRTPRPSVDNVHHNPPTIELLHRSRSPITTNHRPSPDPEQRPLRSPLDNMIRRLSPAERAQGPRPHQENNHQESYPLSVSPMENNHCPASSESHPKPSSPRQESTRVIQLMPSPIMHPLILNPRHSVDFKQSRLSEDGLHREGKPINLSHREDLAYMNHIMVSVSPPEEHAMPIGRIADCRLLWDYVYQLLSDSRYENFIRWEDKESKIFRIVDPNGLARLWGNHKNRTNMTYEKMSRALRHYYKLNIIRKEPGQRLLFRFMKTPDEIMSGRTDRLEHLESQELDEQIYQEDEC
Summary of the method: as §1

Sequence: ATCCTT
- binding signal (FEV): 1.64 fold enrichment (6-mer frequency, TF over GST control)
- binding signal (ETV5): 1.67 fold enrichment (6-mer frequency, TF over GST control)
- binding signal (HSF1): 1.98 fold enrichment (6-mer frequency, TF over GST control)
- binding signal (SPIC): 1.74 fold enrichment (6-mer frequency, TF over GST control)
- binding signal (ELF4): 1.7 fold enrichment (6-mer frequency, TF over GST control)
- binding signal (ELK4): 1.77 fold enrichment (6-mer frequency, TF over GST control)
- binding signal (ETV2): 1.57 fold enrichment (6-mer frequency, TF over GST control)
- binding signal (ELF3): 1.47 fold enrichment (6-mer frequency, TF over GST control)
- binding signal (CRX): 2.37 fold enrichment (6-mer frequency, TF over GST control)
- binding signal (ETV1): 1.67 fold enrichment (6-mer frequency, TF over GST control)
- binding signal (ERF): 1.56 fold enrichment (6-mer frequency, TF over GST control)
- binding signal (ETV3L): 1.58 fold enrichment (6-mer frequency, TF over GST control)
- binding signal (ETS2): 1.47 fold enrichment (6-mer frequency, TF over GST control)
- binding signal (SPDEF): 2.13 fold enrichment (6-mer frequency, TF over GST control)
- binding signal (ETV7): 1.49 fold enrichment (6-mer frequency, TF over GST control)
- binding signal (ELF5): 2.26 fold enrichment (6-mer frequency, TF over GST control)
- binding signal (ETV3): 1.84 fold enrichment (6-mer frequency, TF over GST control)
- binding signal (ETV6): 1.68 fold enrichment (6-mer frequency, TF over GST control)

— article PMC7862700, “An all-to-all approach to the identification of sequence-specific readers for epigenetic DNA modifications on cytosine”
